Mtb MbtI inh: MbtI salicylate synthase inhibition; 100,000 compounds, 0.89% hits; purified MbtI enzyme, fluorescence intensity read-out; P9WFX0; inhibition, % (test concentration not listed); in the data active means inhibition mostly above about 56%, no sharp cut-off; inactive means mostly below about 77%
Target sequence (P9WFX0 whole entry, looked up): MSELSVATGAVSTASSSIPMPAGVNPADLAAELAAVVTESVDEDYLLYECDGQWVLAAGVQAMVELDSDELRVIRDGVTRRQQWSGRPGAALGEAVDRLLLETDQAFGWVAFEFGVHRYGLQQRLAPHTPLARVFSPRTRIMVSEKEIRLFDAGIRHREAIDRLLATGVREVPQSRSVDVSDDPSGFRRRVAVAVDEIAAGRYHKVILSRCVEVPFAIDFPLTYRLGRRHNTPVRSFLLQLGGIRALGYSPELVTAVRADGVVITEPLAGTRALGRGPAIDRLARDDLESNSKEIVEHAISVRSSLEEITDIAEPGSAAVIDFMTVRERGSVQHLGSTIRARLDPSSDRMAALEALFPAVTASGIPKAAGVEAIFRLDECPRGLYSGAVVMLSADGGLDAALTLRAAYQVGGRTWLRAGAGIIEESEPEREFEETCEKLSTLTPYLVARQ
PV pol inh: inhibitors of poliovirus RNA polymerase binding and polymerization | P03300 | poliovirus polymerase elongation, fluorescence polarization; stronger effect = lower value | % elongation, % (compound at 16.7 µg/mL) | 150,000 compounds, 0.66% hits | AID 588519; in the data active means % elongation below about 90%
AID504770: growth inhibitors of E. coli YBA685 in a screen for V. cholerae RctB (chromosome II replication) inhibitors; E. coli YBA685 rctB-dependent plasmid, OD600 growth, 3 h; stronger effect = lower value; z-score (test concentration not listed); 130,000 compounds, 0.27% hits; AID 504770; in the data active means z-score below about -2, passing the limit was not always enough
Mtb MenB inh: blocks the Mycobacterium tuberculosis MenB enzyme; P9WNP5; MenB enzyme assay, absorbance read-out; inhibition, % (concentration not given with the values); 100,000 compounds, 0.43% hits; AID 540299; in the data active means inhibition above about 21%, passing the limit was not always enough
The depositor's hits bear a star; i = inactive; nt = no result shown; ! = not confirmed by another sample. This is a sample that favours compounds with a hit; in the whole collection about 1.4% have one here.

SMILES	Mtb MbtI inh	PV pol inh	AID504770	Mtb MenB inh
Nc1ccc(CC(C(=O)O)c2ccccc2)cc1 (stereo not drawn)	-6.3	nt	-0.55	nt
CC(C)(C)/C(O)=C/c1nc2cc(Cl)ccc2oc1=O	10.0	102.0	0.65	27.9
CCOC(=O)N1CCN(S(=O)(=O)c2ccccc2)CC1	nt	nt	0.25	nt
Cc1ccc(-c2c(CN3CCN(c4cccc(C(F)(F)F)c4)CC3)csc2C)cc1	nt	89.0*	nt	nt
O=C1NCC(O)=C1/C=N/Nc1ccccc1	45.4	103.0	-3.95*	0.2
COc1ccc2c(c1)CCCC2(C#N)CC#N (stereo not drawn)	nt	nt	-0.3	nt
N#Cc1c(N)cc(N)nc1SCc1ccc(Cl)c(Cl)c1	-5.4	101.0	0.3	-16.9
COc1ccccc1C(=O)NCC(=O)O	-0.4	100.0	-0.3	34.7*
Cc1nc(-c2ccc3[nH]c(=O)oc3c2)cs1	97.4*	74.0*	-1.75	-12.8
O=c1[nH]c(=S)n(-c2cccc(Cl)c2)c2c1CN(C1CCCC1)CN2	16.0	99.0	-0.35	51.6*
C#CCN1C(=O)C2C(C(=O)NC)C3C=CC2(O3)C1C(=O)NCc1ccc(OC)cc1 (stereo not drawn)	-1.4	101.0	0.7	53.9*
O=C(O)c1cn(C2CC2)c2cc(N3CCN(C(=S)S)CC3)c(F)cc2c1=O	nt	102.0	-8.3*	-77.0
COc1ccccc1CNC(=O)c1cnc(SC)nc1C	nt	115.0	nt	nt
O=C1CCCC1Sc1nnnn1-c1ccccc1 (stereo not drawn)	-2.3	102.0	1.2	-5.9
COc1ccc(C2=C(C)C(=O)N(Cc3ccc(C(=O)Nc4cccc(F)c4)cc3)S2(=O)=O)cc1	nt	108.0	nt	nt
C=CCC1CC(=O)N(c2ccc(C)c(F)c2)C1=O (stereo not drawn)	nt	nt	0.7	nt
c1ccc(CSc2ncccn2)cc1	60.4*	102.0	1.1	-0.1
Cc1c(C)c(NC(=O)/C=C/C(=O)O)c(C)c(C)c1NC(=O)/C=C/C(=O)O	60.0*	103.0	1.4	10.3
CC1=NN(c2cccc(C(=O)O)c2)C(=O)/C1=C/c1ccc(-c2cccc(Cl)c2C)o1	37.8	90.0*	-0.45	-16.8
N#CCn1c(Cc2ccccc2)nc2ccccc2c1=O	13.9	101.0	0.7	47.9*
CC(NC(=O)CN1C2CCC1CC(=O)NC2)c1ccccc1 (stereo not drawn)	-0.4	100.0	1.65	28.6*
Cc1ccc(Nc2nn(CN3CCOCC3)c(=S)s2)cc1	89.7*	102.0	-1	-36.6
CC1CCN(C(=O)/C(=C/C=C\c2ccccc2)NC(=O)c2ccccc2)CC1	nt	106.0	-0.35	-17.7
S=c1[nH]nc(NCCc2ccc(Cl)cc2)s1	nt	nt	-0.15	nt
c1ccc(-c2csc(NC3CCCCC3)n2)cc1	79.3	84.0*	-0.45	-49.6
SMILES	Mtb MbtI inh	PV pol inh	AID504770	Mtb MenB inh
COc1ccc(-c2nc3c(=O)n(C)c(=O)nc-3n(C)n2)cc1OC	-3.2	nt	-0.25	nt
O=C(NCCCN1CCCC1)c1cc2cc3ccc(Cl)cc3nc2o1	nt	nt	0.75	nt
CC(C)Cc1csc2ncnc(NCCO)c12	2.2	88.0*	0.1	0.9
CCCCn1c(=S)[nH]c2sc3c(c2c1=O)CCCC3	1.9	100.0	-0.15	-46.5
S=C(SN1CCOCC1)N1CCOCC1	nt	77.0*	-0.55	-68.9
CCOc1ccc(C2=C(C(=O)CC)Sc3nncn3N2C(=O)CC)cc1	nt	82.0*	nt	nt
COc1cccc(OC)c1C(=O)N(C(=O)c1c(OC)cccc1OC)c1oc(-c2ccco2)c(-c2ccco2)c1C#N	17.3	103.0	1.05	12.2
Cc1nn(C)c(C)c1NC(=O)COC(=O)c1n[nH]c(=O)c2ccccc12	-2.9	103.0	-0.4	3.4
NNC(=O)c1cccc(S(=O)(=O)Nc2ccccc2Cl)c1	-7.0	102.0	-0.95	-13.2
COC(=O)C1=C(N)OC2=C(C(=O)CCC2)C1c1ccc(OC)cc1 (stereo not drawn)	3.8	101.0	1.65	36.5*
CC1(C)CC(=O)c2c(nn(-c3ccccc3)c2N)C1	-8.2	99.0	-1.2	-1.7
CCC(=O)C1=C(c2ccccc2)N(C(=O)CC)n2cnnc2S1	-9.2	104.0	-1.5	-16.6
Cc1ccc(CNCCN2CCOCC2)o1	nt	104.0	-0.55	3.8
CCS(=O)(=O)N1CCN(S(=O)(=O)c2ccc(C)cc2)CC1	-17.8	100.0	-0.25	-14.2
O/N=C/c1nc2cc(Cl)ccc2o1	103.2	76.0*	0.4	6.8
O=C(CSc1nnc(SCC(=O)N2CCCC2)s1)N1CCCC1	91.5*	103.0	0.9	12.7
Cn1c(C(=O)O)c(CNCc2ccccc2)c2ccccc21	-9.1	103.0	0.3	-16.5
CCOC(=O)c1cccc2ncccc12	96.0*	99.0	0.75	-60.9
CC(Oc1cccc(Cl)c1)C(=O)NCc1ccc2c(c1)OCO2 (stereo not drawn)	-15.1	nt	-0.25	nt
Fc1ccc(-c2cn3cc(I)ccc3n2)cc1	nt	nt	0	nt
NS(=O)(=O)c1ccc(NC(=O)CS)cc1	76.0*	99.0	-1.45	-93.6
CCCCn1nc(C(=O)Nc2nc(SC)ns2)ccc1=O	-25.1	105.0	0.35	-30.9
CN(C)C(=O)CSc1nc2cc(Cl)ccc2o1	-4.6	nt	-1.2	-27.3
S=C(Nc1ccc2nsnc2c1)N1CCCC1	-11.7	89.0*	0.1	-4.5
Cn1c2c(c(=O)[nH]c1=O)C1(O)C(=O)c3ccccc3C1(O)N2 (stereo not drawn)	-10.9	100.0	-0.55	-4.7
SMILES	Mtb MbtI inh	PV pol inh	AID504770	Mtb MenB inh
COc1ccc(C(=O)N2c3ccccc3CC2C)cc1 (stereo not drawn)	2.2	101.0	0.6	31.6*
CCCOc1ccc(NC(=O)c2ccccc2C(=O)O)cc1	nt	nt	3.3	nt
O=C(Cn1cnc2c(oc3ccccc32)c1=O)Oc1ccccc1Cl	11.7	60.0*	-0.5	-18.8
O=c1[nH]nc2c3c(cccc13)-c1ccccc1-2	1.2	99.0	1	57.9*
CC1C(=O)NN=C1C(=O)N/N=C/c1ccc(OC(=O)c2ccco2)cc1 (stereo not drawn)	-4.2	99.0	-0.95	-7.0
Cc1ccc(CCNC(=O)c2cnc3c(-c4ccc(F)cc4)c(C)nn3c2C)cc1	nt	76.0*	nt	nt
Cc1noc(C)c1CSc1ccccc1C(=O)NC(C)c1ccc2c(c1)OCCO2 (stereo not drawn)	88.7*	100.0	-0.2	-28.6
C=CCN1C(=O)C2C(C(=O)NCc3ccccc3)C3C=CC2(O3)C1C(=O)NC(C)(C)C (stereo not drawn)	-2.5	105.0	1	-48.6
Cc1cc2oc(=O)cc(CSc3ncccn3)c2cc1Cl	62.6	105.0	-3.1*	-21.0
Cc1ccccc1N1C(=O)NC(=O)/C(=C\C=C\c2ccco2)C1=O	65.8*	104.0	-0.75	-128.9
CCC(Sc1nc2c(c(=O)[nH]1)CCC2)C(=O)Nc1cccc(OC)c1 (stereo not drawn)	95.8*	102.0	-1.05	5.3
O=c1c2ccccc2nc(-c2ccco2)n1-c1nccs1	26.9	101.0	0.15	41.6*
CCOC(=O)c1sc(N)c(C(=O)OCC)c1C	nt	79.0*	0.5	-4.9
CC(C)c1nc(=S)c2ccccc2[nH]1	86.2	103.0	-1.1	-56.3
COC(=O)c1c(-c2cccs2)csc1NC(=O)c1ccc(C)cc1	nt	76.0*	nt	nt
CC(=O)NCCSc1nc(-c2cccs2)cc(-c2ccc(F)cc2)c1C#N	109.5	103.0	0.25	-11.3
